These results are taken from PMC11062922 (Nature Chemical Biology, 2023).

Where two headings read alike, the source gives them in different places.

Common to all, as to design: species or system human, MV4-11 + K-562 + COLO205 + SK-N-BE2 + OVCAR-8
One assay concerns PRKCD. The following applies: read-out: apparent Kd; compound concentrations: 100 nM and 1000 nM (sheet 'Samples'), CATDS: 1.7220600193925E-2; n = 1.
The next assay has as its system PRKG1. As to conditions: read-out: apparent Kd; compound concentrations: 100 nM and 1000 nM (sheet 'Samples'), CATDS: 2.2056800835646401E-2; n = 1.
The subject of the next assay is PRKX;PRKY. As to conditions: read-out: apparent Kd; compound concentrations: 100 nM and 1000 nM (sheet 'Samples'), CATDS: 5.5547171780811498E-2; n = 1.
The subject of another assay is ROCK2. The following applies: read-out: apparent Kd; compound concentrations: 100 nM and 1000 nM (sheet 'Samples'), CATDS: 2.36815478984151E-2; n = 1.
Another assay has as its system RPS6KA4. The following applies: read-out: apparent Kd; compound concentrations: 100 nM and 1000 nM (sheet 'Samples'), CATDS: 1.94570911667616E-2; n = 1.
Another assay has as its system RPS6KA5. The following applies: read-out: apparent Kd; compound concentrations: 100 nM and 1000 nM (sheet 'Samples'), CATDS: 1.9053083137800499E-2; n = 1.
A further assay deals with RPS6KB1. The following applies: read-out: apparent Kd; compound concentrations: 100 nM and 1000 nM (sheet 'Samples'), CATDS: 1.8709076421106301E-2; n = 1.
The test system of another assay is STK16. As to conditions: read-out: apparent Kd, compound concentrations: 100 nM and 1000 nM (sheet 'Samples'), n = 1.
The next assay concerns TAOK2. The following applies: read-out: apparent Kd; compound concentrations: 100 nM and 1000 nM (sheet 'Samples'), CATDS: 1.8592761990064401E-2; n = 1.
The test system of another assay is TGFBR1. As to conditions: read-out: apparent Kd; compound concentrations: 100 nM and 1000 nM (sheet 'Samples'), CATDS: 1.75354561240674E-2; n = 1.
The next assay relates to ACVR2B. As to conditions: read-out: apparent Kd, n = 1.
The next assay concerns AURKA. The following applies: read-out: apparent Kd; compound concentrations: 100 nM and 1000 nM (sheet 'Samples'), CATDS: 0.17816442953383199; n = 1.
The next assay relates to AURKB. As to conditions: read-out: apparent Kd; compound concentrations: 100 nM and 1000 nM (sheet 'Samples'), CATDS: 0.16275021162643; n = 1.
A further assay concerns CDKL5. As to conditions: read-out: apparent Kd; compound concentrations: 100 nM and 1000 nM (sheet 'Samples'), CATDS: 3.9289785265400001E-2; n = 1.
In another assay the test system is FGFR1. The following applies: read-out: apparent Kd; compound concentrations: 100 nM and 1000 nM (sheet 'Samples'), CATDS: 3.3147223570266997E-2; n = 1.
A further assay concerns FLT3. The following applies: read-out: apparent Kd; compound concentrations: 100 nM and 1000 nM (sheet 'Samples'), CATDS: 3.2008123306219403E-2; n = 1.
The next assay deals with FLT4. As to conditions: read-out: apparent Kd; compound concentrations: 100 nM and 1000 nM (sheet 'Samples'), CATDS: 9.9526112559891702E-2; n = 1.
Another assay relates to GSK3A. As to conditions: read-out: apparent Kd; compound concentrations: 100 nM and 1000 nM (sheet 'Samples'), CATDS: 0.17602991696345399; n = 1.
Another assay has as its system GSK3B. As to conditions: read-out: apparent Kd; compound concentrations: 100 nM and 1000 nM (sheet 'Samples'), CATDS: 0.14122707507865501; n = 1.
The subject of the next assay is MAP3K1. As to conditions: read-out: apparent Kd; compound concentrations: 100 nM and 1000 nM (sheet 'Samples'), CATDS: 3.7364470577418298E-2; n = 1.
The next assay concerns MAP3K5. The following applies: read-out: apparent Kd; compound concentrations: 100 nM and 1000 nM (sheet 'Samples'), CATDS: 2.9017198987143701E-2; n = 1.
The next assay relates to MAPK10. As to conditions: read-out: apparent Kd; compound concentrations: 100 nM and 1000 nM (sheet 'Samples'), CATDS: 3.1635267678624499E-2; n = 1.
The subject of a further assay is MAPK9. The following applies: read-out: apparent Kd; compound concentrations: 100 nM and 1000 nM (sheet 'Samples'), CATDS: 4.3387929743655899E-2; n = 1.
The next assay relates to NQO2. The following applies: read-out: apparent Kd; compound concentrations: 100 nM and 1000 nM (sheet 'Samples'), CATDS: 5.8964681911963503E-2; n = 1.
The next assay deals with NUAK1. As to conditions: read-out: apparent Kd; compound concentrations: 100 nM and 1000 nM (sheet 'Samples'), CATDS: 3.13847647871121E-2; n = 1.
The test system of another assay is PLK4. The following applies: read-out: apparent Kd; compound concentrations: 100 nM and 1000 nM (sheet 'Samples'), CATDS: 5.2678675037883101E-2; n = 1.
Another assay has as its system PRKAA2. As to conditions: read-out: apparent Kd; compound concentrations: 100 nM and 1000 nM (sheet 'Samples'), CATDS: 3.01302788001056E-2; n = 1.
The next assay relates to RET. The following applies: read-out: apparent Kd; compound concentrations: 100 nM and 1000 nM (sheet 'Samples'), CATDS: 5.3147422630729399E-2; n = 1.
Another assay deals with SLK. The following applies: read-out: apparent Kd; compound concentrations: 100 nM and 1000 nM (sheet 'Samples'), CATDS: 2.96585498316322E-2; n = 1.
In another assay the test system is STK10. The following applies: read-out: apparent Kd; compound concentrations: 100 nM and 1000 nM (sheet 'Samples'), CATDS: 4.4384834768784902E-2; n = 1.
A further assay relates to TEC. The following applies: read-out: apparent Kd; compound concentrations: 100 nM and 1000 nM (sheet 'Samples'), CATDS: 3.6245892865131898E-2; n = 1.
The subject of a further assay is TTN. The following applies: read-out: apparent Kd; compound concentrations: 100 nM and 1000 nM (sheet 'Samples'), CATDS: 3.6738161320686101E-2; n = 1.
For the next assay, the system named is ACVR1. As to conditions: read-out: apparent Kd, n = 1.
The next assay relates to DDR2. The following applies: read-out: apparent Kd; compound concentrations: 100 nM and 1000 nM (sheet 'Samples'), CATDS: 0.13771295119314; n = 1.
Another assay relates to PDGFRB. The following applies: read-out: apparent Kd, n = 1.
The test system of the next assay is PIK3CD. As to conditions: read-out: apparent Kd; compound concentrations: 100 nM and 1000 nM (sheet 'Samples'), CATDS: 0.471997589985167; n = 1.
In a further assay the test system is RIPK2. As to conditions: read-out: apparent Kd, n = 1.
The subject of the next assay is BMPR1A. As to conditions: read-out: apparent Kd; compound concentrations:100 nM and 1000 nM (sheet 'Samples'); n = 1.
Another assay relates to CDK6. As to conditions: read-out: apparent Kd; compound concentrations:100 nM and 1000 nM (sheet 'Samples'); n = 1.
For a further assay, the system named is MAP2K2. As to conditions: read-out: apparent Kd; compound concentrations:100 nM and 1000 nM (sheet 'Samples'); n = 1.
In a further assay the test system is MAP2K5. As to conditions: read-out: apparent Kd; compound concentrations:100 nM and 1000 nM (sheet 'Samples'); n = 1.
A further assay relates to NNT. The following applies: read-out: apparent Kd; compound concentrations:100 nM and 1000 nM (sheet 'Samples'); n = 1.
Another assay relates to NQO1. The following applies: read-out: apparent Kd; compound concentrations:100 nM and 1000 nM (sheet 'Samples'); n = 1.
The subject of the next assay is PRKCI. The following applies: read-out: apparent Kd; compound concentrations:100 nM and 1000 nM (sheet 'Samples'); n = 1.
Another assay relates to PRKCZ. As to conditions: read-out: apparent Kd; compound concentrations:100 nM and 1000 nM (sheet 'Samples'); n = 1.
The test system of a further assay is PTK6. As to conditions: read-out: apparent Kd; compound concentrations:100 nM and 1000 nM (sheet 'Samples'); n = 1.
The subject of another assay is RIOK2. As to conditions: read-out: apparent Kd; compound concentrations:100 nM and 1000 nM (sheet 'Samples'); n = 1.
The subject of the next assay is TESK2. The following applies: read-out: apparent Kd; compound concentrations:100 nM and 1000 nM (sheet 'Samples'); n = 1.
The subject of a further assay is TNIK. The following applies: read-out: apparent Kd; compound concentrations:100 nM and 1000 nM (sheet 'Samples'); n = 1.
Another assay deals with TP53RK. The following applies: read-out: apparent Kd; compound concentrations:100 nM and 1000 nM (sheet 'Samples'); n = 1.
Where [1] appears, read: compound concentrations:100 nM and 1000 nM (sheet 'Samples').

`CCn1c(-c2nonc2N)nc2c(C#CC(C)(C)O)ncc(OCC3CCNCC3)c21.O=C(O)C(F)(F)F` [GSK554170A]: the potency estimated from few doses in the assay with PRKCD is 2380 nM; in the assay with PRKG1 it was 1040 nM; in the assay on PRKX;PRKY it was 151 nM; with ROCK2, 859 nM; with RPS6KA4 it was 1520 nM; with RPS6KA5, 1630 nM. Moreover, the potency estimated from few doses is 1740 nM in the assay with RPS6KB1, 1740 nM in the assay with STK16 (CATDS: 1.87060817181595E-2), 1780 nM in the assay on TAOK2 and 2210 nM in the assay with TGFBR1.

As to `Cc1[nH]nc2c1N=C(c1ccccc1F)c1cc(C(N)=O)ccc1N2` [RO0282586-000], the potency estimated from few doses is 1000 nM in the assay on ACVR2B (compound concentrations: 100 nM and 1000 nM (sheet 'Samples'), CATDS: 3.5760557024692601E-2); 30 nM with AURKA; 34.5 nM in the assay with AURKB; 749 nM with CDKL5; 1300 nM in the assay on FGFR1; 1480 nM with FLT3. Moreover, the potency estimated from few doses in the assay on FLT4 is 82.8 nM; in the assay with GSK3A, 30.5 nM; with GSK3B it was 43.6 nM; with MAP3K1 it was 873 nM; in the assay with MAP3K5 it was 2230 nM; with MAPK10, 1550 nM. Moreover, the potency estimated from few doses is 564 nM in the assay on MAPK9; 259 nM in the assay with NQO2; 1600 nM in the assay with NUAK1; 340 nM in the assay with PLK4; 1890 nM in the assay on PRKAA2; 333 nM in the assay with RET. Besides, the potency estimated from few doses in the assay with SLK is 2020 nM; in the assay with STK10, 530 nM; in the assay on STK16 (CATDS: 3.04344636095151E-2), 1810 nM; in the assay with TEC it was 960 nM; in the assay on TTN it was 920 nM.

As for `COC(=O)c1cncc(/C=C/c2c(C)cc(O)cc2C)c1` [GW406731X], the potency estimated from few doses with ACVR1 (compound concentrations: 100 nM and 1000 nM (sheet 'Samples'), CATDS: 0.26070115141914502) was 403 nM; in the assay with DDR2, 2520 nM; in the assay on PDGFRB (compound concentrations: 100 nM and 1000 nM (sheet 'Samples'), CATDS: 0.14028775258346299) it was 2330 nM; with PIK3CD it was 143 nM; in the assay with RIPK2 (compound concentrations: 100 nM and 1000 nM (sheet 'Samples'), CATDS: 0.21478363135213999), 621 nM.

Regarding `Cc1cc(O)cc(C)c1/C=C/c1cncc(C(N)=O)c1` [GW435821X_KCGS], the potency estimated from few doses in the assay with ACVR1 (setting [1]) is 107 nM; in the assay on ACVR2B (setting [1]), 26.5 nM; with BMPR1A, 1200 nM; in the assay with CDK6, 120 nM; in the assay on MAP2K2, 179 nM; with MAP2K5 it was 2600 nM. Moreover, the potency estimated from few doses with NNT was 2010 nM; in the assay with NQO1, 1150 nM; in the assay on PDGFRB (setting [1]), 1570 nM; in the assay on PRKCI, 2300 nM; in the assay on PRKCZ it was 1470 nM; in the assay on PTK6, 1460 nM. The potency estimated from few doses with RIOK2 is 2280 nM; in the assay on RIPK2 (setting [1]), 96.7 nM; with TESK2, 1250 nM; in the assay on TNIK it was 2400 nM; in the assay with TP53RK, 1440 nM.
